Compound activity deposited in PubChem BioAssay by several laboratories.
CYP2C9 inhib = inhibitors of human CYP2C9; CYP2C9 Supersomes, luciferin-H conversion, luminescence; inhibition, % at 5 µM; 96,000 tested, 20% active; AID 777;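 active means blocking of liver enzyme CYP2C9 beyond about 50% at 5 µM, limit read from the data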
sEH act = activators of human soluble epoxide hydrolase | P34913 | purified human sEH enzymatic activity, activator screen | activation, % at 2 µM | 91,000 tested, 0.04% active | AID 717; in the data active means activation above about 37%
Target sequence (P34913 whole entry, looked up): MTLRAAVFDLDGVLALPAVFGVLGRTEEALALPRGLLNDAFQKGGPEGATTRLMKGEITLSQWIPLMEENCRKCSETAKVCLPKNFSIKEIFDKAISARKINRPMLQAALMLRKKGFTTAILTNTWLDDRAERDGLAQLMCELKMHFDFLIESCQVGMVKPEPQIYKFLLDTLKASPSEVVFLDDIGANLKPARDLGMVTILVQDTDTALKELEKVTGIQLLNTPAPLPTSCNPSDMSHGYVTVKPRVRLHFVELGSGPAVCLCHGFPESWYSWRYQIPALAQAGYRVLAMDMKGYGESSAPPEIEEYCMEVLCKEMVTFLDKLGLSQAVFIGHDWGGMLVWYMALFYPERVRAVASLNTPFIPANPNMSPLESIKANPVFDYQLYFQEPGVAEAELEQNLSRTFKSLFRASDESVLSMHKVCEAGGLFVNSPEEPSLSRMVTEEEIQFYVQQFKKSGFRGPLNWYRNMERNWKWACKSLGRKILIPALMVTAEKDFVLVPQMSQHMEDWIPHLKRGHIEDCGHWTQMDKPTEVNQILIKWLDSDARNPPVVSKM
CYP2C9 activ = CYP2C9 (human) activation; P11712; recombinant CYP2C9, luciferin-H conversion, luminescence; hits give high values; factor 1 = untreated enzyme, 0 = blocked; activation factor at 5 µM; 96,000 tested, 1.4% active;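 active means activation factor of 2 or more for CYP2C9 at a 5 µM dose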;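 further: 0 = sulfaphenazole-blocked wells and 1 = vehicle-only wells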
CYP2C19 act = activators of human cytochrome P450 2C19; P33261; recombinant CYP2C19, luciferin-H EGE luminescence; hits give high values; 0 = fully inhibited enzyme, 1 = untreated enzyme; activation factor at 5 µM; 96,000 tested, under 10 active;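 active means activation factor of at least 2 at 5 µM in the primary screen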;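 further: 0 = wells with 2.5 mM tranylcypromine and 1 = vehicle-only wells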
sEH inhibitor = soluble epoxide hydrolase (human) inhibition | P34913 | recombinant human sEH enzymatic activity assay | inhibition, % at 2 µM | 91,000 tested, 0.34% active | AID 707; in the data active means inhibition above about 80%
CYP2C19 inh = inhibitors of human CYP2C19 | inhibition, % at 5 µM | 96,000 tested, 21% active | AID 778 | CYP2C19 Supersomes, luciferin-H EGE luminescence, 30 min | P33261;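 active means CYP2C19 inhibition above a set limit at 5 µM in the primary screen, cut at about 50% in these data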;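 further: plate controls were negative control wells for no effect and 2.5 mM tranylcypromine positive control for full effect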
* marks the source's active call; other numbers are inactive results; / = no result shown. An excerpt weighted towards active compounds, which were near 27% of everything screened.

SMILES	CYP2C9 inhib	sEH act	CYP2C9 activ	CYP2C19 act	sEH inhibitor	CYP2C19 inh
Cc1ccc(S(=O)(=O)NC(=O)c2cc(C)n(CCCn3ccnc3)c2C)cc1	89.9*	/	0.1	0.5	/	53.8*
CC(C)C(=O)Nc1cccc(C(=O)Nc2ccccc2C(=O)O)c1	83.4*	-5.0	0.2	1	2.9	-4.8
COc1ccc(CN2CCC(CNC(=O)NC3CCCCC3)CC2)cc1	-0.9	-21.0	1	1	20.6	4.2
Cc1ccc(NCc2nnc(SCC(=O)OC3CCCCC3)o2)c(C)c1	36.0	5.2	0.6	0.6	-6.0	37.4
Cc1ccc(S(=O)(=O)N2CCOCC2)cc1C(=O)O	-0.8	/	1	1	/	-3.4
CCn1c(=O)n(CC(=O)N2CC(C)CC(C)C2)c(=O)c2ccccc21 (stereo unspecified)	2.9	-2.6	1	0.7	1.1	25.2
Cc1cc(-c2nnc3n2N=C(C(C)(C)C)CS3)n[nH]1	0.4	-2.7	1	0.9	2.2	8.7
Cc1cccc(Cn2c(SCC(=O)Nc3ccccc3)nc3c2c(=O)[nH]c(=O)n3C)c1	47.2	14.1	0.5	0.3	-15.1	69.6*
CCOC(=O)CNc1c(-c2ccccc2)nc2ccc(Cl)cn12	49.8	-2.0	0.5	0.4	5.3	57.5*
Cc1cccc(N(CC(=O)Nc2c(C)n(C)n(-c3ccccc3)c2=O)S(C)(=O)=O)c1C	12.2	2.7	0.9	0.1	-3.6	90.8*
CC1=CC(C)(C)N(C(=O)CSc2ncn[nH]2)c2ccccc21	8.1	-13.0	0.9	0.5	13.1	47.5
CC(C)(C)NC(=O)CSc1ccc(C(C)(C)C)cc1	/	-7.9	/	/	8.5	/
CC(=O)Nc1ccc(NC(=O)C(C)OC(=O)CCC(=O)c2ccc(F)cc2)cc1 (stereo unspecified)	69.1*	0.3	0.3	0.3	1.1	71.5*
c1ccc(N2CCN(c3nc(NCc4ccco4)c4ccccc4n3)CC2)cc1	90.9*	-22.4	0.1	0	23.7	96.0*
CCN1C(=O)c2cccc3c(S(=O)(=O)Nc4ccncc4)ccc1c23	66.0*	12.0	0.3	0.9	-15.4	5.8
Cc1ccc(OCCCC(=O)N2CCOCC2)cc1	-8.2	-3.6	1.1	0.2	3.3	75.2*
CC(=O)Cn1c(N2CCC(Cc3ccccc3)CC2)nc2c1c(=O)[nH]c(=O)n2C	16.2	/	0.8	0.5	/	50.4*
Cc1nc2sc(C(c3ccco3)N3CCN(c4ccccc4F)CC3)c(O)n2n1 (stereo unspecified)	68.9*	0.6	0.3	0.1	2.1	91.7*
Cc1cc2cc(CN(Cc3ccco3)S(=O)(=O)c3c(C)ccc4nsnc34)c(=O)[nH]c2cc1C	-2.7	-0.8	1	0.9	3.5	8.5
CC1(C)CC(c2csc(N)n2)CCO1 (stereo unspecified)	16.2	-17.9	0.8	1.1	18.2	-8.3
COc1cccc(C(=O)NCCn2ccc3ccccc32)c1	33.2	/	0.7	0.2	/	78.9*
N#CCc1ccc(C(=O)c2ccccc2F)s1	3.9	-4.3	1	0.7	6.0	25.1
Cc1ccccc1N1C(=O)C(Cl)=C(N2CCN(c3ccccc3)CC2)C1=O	16.6	8.3	0.8	0.8	-8.0	16.5
CCN(N=Nc1cccc([N+](=O)[O-])c1)c1cccc([N+](=O)[O-])c1	57.7*	-11.0	0.4	0.7	8.4	30.6
CCOC(=O)CSc1nc(N)c(C#N)c(-c2ccc(OCC)cc2)c1C#N	45.5	2.1	0.5	0.7	-3.5	28.0
SMILES	CYP2C9 inhib	sEH act	CYP2C9 activ	CYP2C19 act	sEH inhibitor	CYP2C19 inh
CN1C(=O)C2(c3ccccc31)C1CCCC=C1C(C#N)=C(N)C2(C#N)C#N (stereo unspecified)	19.3	-2.0	0.8	1	2.1	0.5
CCCCN(C)C(=O)CCCc1c[nH]c2ccccc12	/	2.2	/	/	-2.0	/
Cc1cc(Nc2cc(C)on2)n2ncnc2n1	-1.0	/	1	1.3	/	-27.6
O=c1sc2ccccc2n1COc1ccccc1	58.6*	-4.4	0.4	0.1	3.7	89.0*
Cc1ccc(NC(=O)c2ccc(Cn3cc(Br)cn3)o2)cc1	/	-35.7	/	/	35.5	/
Clc1ccc(-c2onc3c2CCCC3)cc1	18.2	4.0	0.8	0.9	-3.7	12.3
CC1CN(C)C(c2ccccc2)C(C)C12NC(=O)NC2=O (stereo unspecified)	-0.9	-7.1	1	0.9	6.7	7.4
CCOC(=O)C1CCN(C(=O)COc2ccc(Cl)cc2C)CC1	-72.5	-11.7	1.7	0.2	12.3	83.2*
